# Assay results taken from PMC11006913.
# Numbering of substitutions follows the chain as printed.
# How the values were obtained:
# Assay in all cases: PBM; 200 nM protein, PBS
# Settings in all cases: dsDNA, one strand shown
# [1] = target: T1, SIX6 (Homo sapiens, UniProt O95475 114-200, L167I)
# T1 sequence: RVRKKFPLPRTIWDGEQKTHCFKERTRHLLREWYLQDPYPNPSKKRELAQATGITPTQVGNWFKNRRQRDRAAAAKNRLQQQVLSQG
# [2] = target: T2, SIX6 (Homo sapiens, UniProt O95475 114-200, L143V)
# T2 sequence: T1 sequence with L30V, I54L
# [3] = target: T3, SIX6 (Homo sapiens, UniProt O95475 114-200, H141N)
# T3 sequence: T1 sequence with H28N, I54L
# [4] = target: T4, SIX6 (Homo sapiens, UniProt O95475 114-200, T165P)
# T4 sequence: T1 sequence with T52P, I54L
# [5] = target: T5, SIX6 (Homo sapiens, UniProt O95475 114-200, L167M)
# T5 sequence: T1 sequence with I54M
# [6] = target: T6, SIX6 (Homo sapiens, UniProt O95475 114-200, L143M)
# T6 sequence: T1 sequence with L30M, I54L
# [7] = target: T7, SIX6 (Homo sapiens, UniProt O95475 114-200, L143I)
# T7 sequence: T1 sequence with L30I, I54L
# [8] = target: T8, SIX6 (Homo sapiens, UniProt O95475 114-200, T165G)
# T8 sequence: T1 sequence with T52G, I54L
# [9] = target: T9, SIX6 (Homo sapiens, UniProt O95475 114-200, T139Q)
# T9 sequence: T1 sequence with T26Q, I54L
# [10] = target: T10, SIX6 (Homo sapiens, UniProt O95475 114-200, T165A)
# T10 sequence: T1 sequence with T52A, I54L
# [11] = target: T11, SIX6 (Homo sapiens, UniProt O95475 114-200, L167V)
# T11 sequence: T1 sequence with I54V
# [12] = target: T12, SIX6 (Homo sapiens, UniProt O95475 114-200)
# T12 sequence: T1 sequence with I54L
# [13] = target: T13, SIX6 (Homo sapiens, UniProt O95475 114-200, T165I)
# T13 sequence: T1 sequence with T52I, I54L
# [14] = target: HOXA2 (Homo sapiens, UniProt O43364 129-215, R185T)
# [15] = target: HOXA2 (Homo sapiens, UniProt O43364 129-215, R185K)
# [16] = target: HOXA2 (Homo sapiens, UniProt O43364 129-215, Y150S)
# [17] = target: HOXA2 (Homo sapiens, UniProt O43364 129-215)
# HOXA2 (Homo sapiens, UniProt O43364 129-215), sequence (O43364 129-215): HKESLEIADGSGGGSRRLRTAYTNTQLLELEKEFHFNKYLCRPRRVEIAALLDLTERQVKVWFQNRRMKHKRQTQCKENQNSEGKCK
# HOXA2 (Homo sapiens, UniProt O43364 129-215, R185T), sequence (O43364 129-215 R185T): as the sequence (O43364 129-215) above, with R57T counted along it
# HOXA2 (Homo sapiens, UniProt O43364 129-215, Y150S), sequence (O43364 129-215 Y150S): as the sequence (O43364 129-215) above, with Y22S counted along it
# HOXA2 (Homo sapiens, UniProt O43364 129-215, R185K), sequence (O43364 129-215 R185K): as the sequence (O43364 129-215) above, with R57K counted along it
Sequence,binding signal [1],binding signal [2],binding signal [3],binding signal [4],binding signal [5],binding signal [6],binding signal [7],binding signal [8],binding signal [9],binding signal [10],binding signal [11],binding signal [12],binding signal [13],binding signal [14],binding signal [15],binding signal [16],binding signal [17]
GGGGGCCA,"8.93 upbm affinity estimate (log intensity, higher = more binding, comparable within an allelic series)","8.85 upbm affinity estimate (log intensity, higher = more binding, comparable within an allelic series)","8.92 upbm affinity estimate (log intensity, higher = more binding, comparable within an allelic series)","8.83 upbm affinity estimate (log intensity, higher = more binding, comparable within an allelic series)","9.04 upbm affinity estimate (log intensity, higher = more binding, comparable within an allelic series)","9.04 upbm affinity estimate (log intensity, higher = more binding, comparable within an allelic series)","8.87 upbm affinity estimate (log intensity, higher = more binding, comparable within an allelic series)","8.92 upbm affinity estimate (log intensity, higher = more binding, comparable within an allelic series)","9.03 upbm affinity estimate (log intensity, higher = more binding, comparable within an allelic series)","9.09 upbm affinity estimate (log intensity, higher = more binding, comparable within an allelic series)","9.02 upbm affinity estimate (log intensity, higher = more binding, comparable within an allelic series)","9.03 upbm affinity estimate (log intensity, higher = more binding, comparable within an allelic series)","9.05 upbm affinity estimate (log intensity, higher = more binding, comparable within an allelic series)",,,,
AGCCGGCT,"9.39 upbm affinity estimate (log intensity, higher = more binding, comparable within an allelic series)","9.1 upbm affinity estimate (log intensity, higher = more binding, comparable within an allelic series)","9.34 upbm affinity estimate (log intensity, higher = more binding, comparable within an allelic series)","8.96 upbm affinity estimate (log intensity, higher = more binding, comparable within an allelic series)","9.33 upbm affinity estimate (log intensity, higher = more binding, comparable within an allelic series)","9.42 upbm affinity estimate (log intensity, higher = more binding, comparable within an allelic series)","9.2 upbm affinity estimate (log intensity, higher = more binding, comparable within an allelic series)","9.33 upbm affinity estimate (log intensity, higher = more binding, comparable within an allelic series)","9.36 upbm affinity estimate (log intensity, higher = more binding, comparable within an allelic series)","9.35 upbm affinity estimate (log intensity, higher = more binding, comparable within an allelic series)","9.33 upbm affinity estimate (log intensity, higher = more binding, comparable within an allelic series)","9.39 upbm affinity estimate (log intensity, higher = more binding, comparable within an allelic series)","9.26 upbm affinity estimate (log intensity, higher = more binding, comparable within an allelic series)","7.56 upbm affinity estimate (log intensity, higher = more binding, comparable within an allelic series)","10.5 upbm affinity estimate (log intensity, higher = more binding, comparable within an allelic series)","10.2 upbm affinity estimate (log intensity, higher = more binding, comparable within an allelic series)","7.61 upbm affinity estimate (log intensity, higher = more binding, comparable within an allelic series)"
CCCTCGGC,"9.06 upbm affinity estimate (log intensity, higher = more binding, comparable within an allelic series)","8.91 upbm affinity estimate (log intensity, higher = more binding, comparable within an allelic series)","9.09 upbm affinity estimate (log intensity, higher = more binding, comparable within an allelic series)","8.86 upbm affinity estimate (log intensity, higher = more binding, comparable within an allelic series)","9.04 upbm affinity estimate (log intensity, higher = more binding, comparable within an allelic series)","9.07 upbm affinity estimate (log intensity, higher = more binding, comparable within an allelic series)","8.97 upbm affinity estimate (log intensity, higher = more binding, comparable within an allelic series)","9.07 upbm affinity estimate (log intensity, higher = more binding, comparable within an allelic series)","9.11 upbm affinity estimate (log intensity, higher = more binding, comparable within an allelic series)","8.99 upbm affinity estimate (log intensity, higher = more binding, comparable within an allelic series)","8.92 upbm affinity estimate (log intensity, higher = more binding, comparable within an allelic series)","9.04 upbm affinity estimate (log intensity, higher = more binding, comparable within an allelic series)","9.03 upbm affinity estimate (log intensity, higher = more binding, comparable within an allelic series)",,,,
AGCGCCCG,"9.03 upbm affinity estimate (log intensity, higher = more binding, comparable within an allelic series)","8.99 upbm affinity estimate (log intensity, higher = more binding, comparable within an allelic series)","9.03 upbm affinity estimate (log intensity, higher = more binding, comparable within an allelic series)","9.05 upbm affinity estimate (log intensity, higher = more binding, comparable within an allelic series)","9.04 upbm affinity estimate (log intensity, higher = more binding, comparable within an allelic series)","9.02 upbm affinity estimate (log intensity, higher = more binding, comparable within an allelic series)","8.98 upbm affinity estimate (log intensity, higher = more binding, comparable within an allelic series)","8.98 upbm affinity estimate (log intensity, higher = more binding, comparable within an allelic series)","8.94 upbm affinity estimate (log intensity, higher = more binding, comparable within an allelic series)","8.98 upbm affinity estimate (log intensity, higher = more binding, comparable within an allelic series)","8.97 upbm affinity estimate (log intensity, higher = more binding, comparable within an allelic series)","8.99 upbm affinity estimate (log intensity, higher = more binding, comparable within an allelic series)","9 upbm affinity estimate (log intensity, higher = more binding, comparable within an allelic series)",,,,
AGATATAC,"11 upbm affinity estimate (log intensity, higher = more binding, comparable within an allelic series)","10.4 upbm affinity estimate (log intensity, higher = more binding, comparable within an allelic series)","10.8 upbm affinity estimate (log intensity, higher = more binding, comparable within an allelic series)","9.92 upbm affinity estimate (log intensity, higher = more binding, comparable within an allelic series)","10.9 upbm affinity estimate (log intensity, higher = more binding, comparable within an allelic series)","10.9 upbm affinity estimate (log intensity, higher = more binding, comparable within an allelic series)","10.4 upbm affinity estimate (log intensity, higher = more binding, comparable within an allelic series)","11 upbm affinity estimate (log intensity, higher = more binding, comparable within an allelic series)","10.9 upbm affinity estimate (log intensity, higher = more binding, comparable within an allelic series)","10.8 upbm affinity estimate (log intensity, higher = more binding, comparable within an allelic series)","10.7 upbm affinity estimate (log intensity, higher = more binding, comparable within an allelic series)","10.9 upbm affinity estimate (log intensity, higher = more binding, comparable within an allelic series)","10.8 upbm affinity estimate (log intensity, higher = more binding, comparable within an allelic series)","8.17 upbm affinity estimate (log intensity, higher = more binding, comparable within an allelic series)",,,"8.19 upbm affinity estimate (log intensity, higher = more binding, comparable within an allelic series)"
